{"source": "PubChem BioAssay (NCI)", "key": {"[1]": {"test": "NCI Yeast Anticancer Drug Screen. Data for the wt1 strain (AID 149);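 note: 0% = growth of vehicle-treated wt1 cultures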", "conditions": "S. cerevisiae wt1 strain (SPY 50644) growth inhibition, stronger effect = higher value", "procedure,_shortened": "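Using yeast strain wt1, compound-induced growth inhibition was determined against vehicle-treated cultures.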"}, "[2]": {"test": "NCI Yeast Anticancer Drug Screen. Data for the rad50EPP+ strain (AID 151);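 note: 0% = growth of vehicle-treated control cultures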", "conditions": "S. cerevisiae rad50 mutant strain, stronger effect = higher value", "procedure,_shortened": "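One strain with a rad50 alteration (rad50EPP+) was compound-treated, its growth then compared to that of vehicle controls.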"}, "[3]": {"test": "NCI Yeast Anticancer Drug Screen. Data for the mgt1 strain (AID 153)", "conditions": "S. cerevisiae mgt1 mutant growth inhibition, stronger effect = higher value", "procedure,_shortened": "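After exposure of the mgt1 yeast mutant to compound, growth was measured and reported as inhibition compared with vehicle controls.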"}, "[4]": {"test": "NCI Yeast Anticancer Drug Screen. Data for the rad50 strain (AID 155);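 note: 0% = growth of vehicle-only cultures of the same strain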", "conditions": "S. cerevisiae rad50 strain growth inhibition, stronger effect = higher value", "procedure,_shortened": "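Relative growth inhibition (compound vs vehicle) was measured in yeast with a defined repair-gene alteration.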"}, "[5]": {"test": "NCI Yeast Anticancer Drug Screen. Data for the mec2-1 strain (AID 157)", "conditions": "S. cerevisiae mec2-1 strain, stronger effect = higher value", "procedure,_shortened": "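Test agents were screened against the mec2-1 yeast strain, with defined DNA repair or cell cycle alteration. Growth was scored as inhibition against vehicle-only controls.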"}, "[6]": {"test": "NCI Yeast Anticancer Drug Screen. Data for the rad14 strain (AID 159);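 note: 0% = growth of vehicle-treated control cultures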", "conditions": "S. cerevisiae rad14 strain growth inhibition, stronger effect = higher value", "procedure,_shortened": "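Screen for anticancer potential: a yeast strain altered in DNA damage repair is grown with compound, and reduced growth is quantified against vehicle controls.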"}, "[7]": {"test": "NCI Yeast Anticancer Drug Screen. Data for the sgs1 mgt1 strain (AID 161);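 note: 0% = growth of cultures given vehicle only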", "conditions": "S. cerevisiae sgs1 mgt1 strain, stronger effect = higher value", "procedure,_shortened": "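Mutant yeast exposed to compound; growth scored against vehicle-only wells.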"}, "[8]": {"test": "NCI Yeast Anticancer Drug Screen. Data for the CLN2oe strain (AID 163);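 note: 0% = growth of vehicle-only control cultures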", "conditions": "S. cerevisiae CLN2oe strain, stronger effect = higher value", "procedure,_shortened": "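Here, growth inhibition in a cell-cycle-altered yeast strain after compound exposure was quantified against vehicle control growth.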"}, "[9]": {"test": "NCI Yeast Anticancer Drug Screen. Data for the cln2 rad14 strain (AID 165);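 note: 0% = growth equal to vehicle treated cultures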", "conditions": "S. cerevisiae cln2 rad14 strain, stronger effect = higher value", "procedure,_shortened": "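Growth of compound-exposed yeast (cln2 rad14 genotype) measured and expressed as inhibition relative to vehicle.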"}, "[10]": {"test": "NCI Yeast Anticancer Drug Screen. Data for the bub3 strain (AID 167)", "conditions": "S. cerevisiae bub3 mutant strain, stronger effect = higher value", "procedure,_shortened": "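Screening used yeast with an engineered genetic alteration affecting cell cycle control. Compound-exposed cultures were compared with vehicle cultures, and reduced growth was taken as inhibition.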"}, "[11]": {"test": "NCI Yeast Anticancer Drug Screen. Data for the wt2 strain (AID 169);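 note: 0% = growth of vehicle-treated yeast cultures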", "conditions": "S. cerevisiae wt2 strain growth inhibition, stronger effect = higher value", "procedure,_shortened": "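Genetically defined yeast strains from a DNA-repair/cell-cycle panel were used. Compound-exposed yeast growth was measured, and the inhibition was calculated relative to vehicle treatment.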"}, "[12]": {"test": "NCI Yeast Anticancer Drug Screen. Data for the mlh1 strain (AID 171);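 note: 0% = growth of vehicle-treated control cultures of the same strain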", "conditions": "S. cerevisiae mlh1 strain growth inhibition, stronger effect = higher value", "procedure,_shortened": "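Here the genetically defined yeast mutant is grown with each compound, and the extent to which its growth falls below that of vehicle-exposed cells is reported.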"}, "[13]": {"test": "NCI Yeast Anticancer Drug Screen. Data for the sgs1 strain (AID 173);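 note: 0% = growth of vehicle-only control cultures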", "conditions": "S. cerevisiae sgs1 mutant, stronger effect = higher value", "procedure,_shortened": "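Relative growth inhibition, referenced to vehicle, was determined in a yeast strain with a defined alteration affecting DNA damage repair or cell cycle control after compound exposure.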"}, "[14]": {"test": "NCI Yeast Anticancer Drug Screen. Data for the mlh1 rad18 strain (AID 175)", "conditions": "S. cerevisiae mlh1 rad18 strain growth inhibition, stronger effect = higher value", "procedure,_shortened": "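In this whole-cell yeast screen, a strain with altered DNA damage repair is challenged with compound, and its growth is measured against matched vehicle-treated controls.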"}, "[15]": {"test": "NCI Yeast Anticancer Drug Screen. Data for the rad18 strain (AID 177)", "conditions": "S. cerevisiae rad18 mutant growth inhibition, stronger effect = higher value", "procedure,_shortened": "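Screen uses a yeast strain with a defined lesion in DNA damage repair; compound effect is read as loss of growth compared to untreated vehicle cultures.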"}, "[16]": {"conditions": "at 5.0 µM (retest, dose inferred, filed as 0.5)"}, "[17]": {"conditions": "at 50.0 µM (retest, dose inferred, filed as 5.0)"}}, "note": "The panel holds about 79,000 compounds, 15% with a hit somewhere; the sample as a whole holds those more often. Values without a mark were called inactive. The source made the active and inactive calls. Cut-off read from the data, not from the text of the source: active = growth inhibition above about 70%; inactive = the rest.", "data": [{"smiles": "CN1CCc2ccccc2C1Cc1ccccc1NC(=O)c1sc2ccccc2c1Cl", "note": "(stereo not drawn)", "values": [{"measurement": "growth inhibition", "setting": "[1]; at 1.2 µM", "result": -23, "unit": "%"}, {"measurement": "growth inhibition", "setting": "[1]; at 3.7 µM", "result": -22, "unit": "%"}, {"measurement": "growth inhibition", "setting": "[1]; at 11.0 µM", "result": -13, "unit": "%"}, {"measurement": "growth inhibition", "setting": "[1]; at 33.0 µM", "result": 22, "unit": "%"}, {"measurement": "growth inhibition", "setting": "[1]; at 100.0 µM", "result": "88% (active)"}, {"measurement": "growth inhibition", "setting": "[2]; at 1.2 µM", "result": -21, "unit": "%"}, {"measurement": "growth inhibition", "setting": "[2]; at 3.7 µM", "result": -9, "unit": "%"}, {"measurement": "growth inhibition", "setting": "[2]; at 11.0 µM", "result": 19, "unit": "%"}, {"measurement": "growth inhibition", "setting": "[2]; at 33.0 µM", "result": 68, "unit": "%"}, {"measurement": "growth inhibition", "setting": "[2]; at 100.0 µM", "result": "83% (active)"}, {"measurement": "growth inhibition", "setting": "[3]; at 1.2 µM", "result": -19, "unit": "%"}, {"measurement": "growth inhibition", "setting": "[3]; at 3.7 µM", "result": -24, "unit": "%"}, {"measurement": "growth inhibition", "setting": "[3]; at 11.0 µM", "result": 19, "unit": "%"}, {"measurement": "growth inhibition", "setting": "[3]; at 33.0 µM", "result": "95% (active)"}, {"measurement": "growth inhibition", "setting": "[3]; at 100.0 µM", "result": "93% (active)"}, {"measurement": "growth inhibition", "setting": "[4]; at 1.2 µM", "result": -33, "unit": "%"}, {"measurement": "growth inhibition", "setting": "[4]; at 3.7 µM", "result": -36, "unit": "%"}, {"measurement": "growth inhibition", "setting": "[4]; [16]", "result": 8, "unit": "%"}, {"measurement": "growth inhibition", "setting": "[4]; at 11.0 µM", "result": -22, "unit": "%"}, {"measurement": "growth inhibition", "setting": "[4]; at 33.0 µM", "result": 29, "unit": "%"}, {"measurement": "growth inhibition", "setting": "[4]; [17]", "result": "97% (active)"}, {"measurement": "growth inhibition", "setting": "[4]; at 50.0 µM", "result": "96.8% (active)"}, {"measurement": "growth inhibition", "setting": "[4]; at 100.0 µM", "result": "90% (active)"}, {"measurement": "growth inhibition", "setting": "[5]; at 1.2 µM", "result": -39, "unit": "%"}, {"measurement": "growth inhibition", "setting": "[5]; at 3.7 µM", "result": -29, "unit": "%"}, {"measurement": "growth inhibition", "setting": "[5]; [16]", "result": -7, "unit": "%"}, {"measurement": "growth inhibition", "setting": "[5]; at 11.0 µM", "result": -2, "unit": "%"}, {"measurement": "growth inhibition", "setting": "[5]; at 33.0 µM", "result": 36, "unit": "%"}, {"measurement": "growth inhibition", "setting": "[5]; [17]", "result": 68, "unit": "%"}, {"measurement": "growth inhibition", "setting": "[5]; at 50.0 µM", "result": "98% (active)"}, {"measurement": "growth inhibition", "setting": "[5]; at 100.0 µM", "result": "92% (active)"}, {"measurement": "growth inhibition", "setting": "[6]; at 1.2 µM", "result": -50, "unit": "%"}, {"measurement": "growth inhibition", "setting": "[6]; at 3.7 µM", "result": -40, "unit": "%"}, {"measurement": "growth inhibition", "setting": "[6]; at 11.0 µM", "result": -24, "unit": "%"}, {"measurement": "growth inhibition", "setting": "[6]; at 33.0 µM", "result": "89% (active)"}, {"measurement": "growth inhibition", "setting": "[6]; at 100.0 µM", "result": "93% (active)"}, {"measurement": "growth inhibition", "setting": "[7]; [16]", "result": -7, "unit": "%"}, {"measurement": "growth inhibition", "setting": "[7]; [17]", "result": "99% (active)"}, {"measurement": "growth inhibition", "setting": "[7]; at 50.0 µM", "result": "99% (active)"}, {"measurement": "growth inhibition", "setting": "[8]; at 1.2 µM", "result": 14, "unit": "%"}, {"measurement": "growth inhibition", "setting": "[8]; at 3.7 µM", "result": 7, "unit": "%"}, {"measurement": "growth inhibition", "setting": "[8]; at 11.0 µM", "result": 14, "unit": "%"}, {"measurement": "growth inhibition", "setting": "[8]; at 33.0 µM", "result": 62, "unit": "%"}, {"measurement": "growth inhibition", "setting": "[8]; at 100.0 µM", "result": "93% (active)"}, {"measurement": "growth inhibition", "setting": "[9]; [16]", "result": -10, "unit": "%"}, {"measurement": "growth inhibition", "setting": "[9]; [17]", "result": 60, "unit": "%"}, {"measurement": "growth inhibition", "setting": "[9]; at 50.0 µM", "result": "77.3% (active)"}, {"measurement": "growth inhibition", "setting": "[10]; at 1.2 µM", "result": -54, "unit": "%"}, {"measurement": "growth inhibition", "setting": "[10]; at 3.7 µM", "result": -22, "unit": "%"}, {"measurement": "growth inhibition", "setting": "[10]; [16]", "result": 7, "unit": "%"}, {"measurement": "growth inhibition", "setting": "[10]; at 11.0 µM", "result": -33, "unit": "%"}, {"measurement": "growth inhibition", "setting": "[10]; at 33.0 µM", "result": 22, "unit": "%"}, {"measurement": "growth inhibition", "setting": "[10]; [17]", "result": "94% (active)"}, {"measurement": "growth inhibition", "setting": "[10]; at 50.0 µM", "result": "97.5% (active)"}, {"measurement": "growth inhibition", "setting": "[10]; at 100.0 µM", "result": "92% (active)"}, {"measurement": "growth inhibition", "setting": "[11]; at 1.2 µM", "result": -13, "unit": "%"}, {"measurement": "growth inhibition", "setting": "[11]; at 3.7 µM", "result": -13, "unit": "%"}, {"measurement": "growth inhibition", "setting": "[11]; at 11.0 µM", "result": -3, "unit": "%"}, {"measurement": "growth inhibition", "setting": "[11]; at 33.0 µM", "result": "89% (active)"}, {"measurement": "growth inhibition", "setting": "[11]; at 100.0 µM", "result": "93% (active)"}, {"measurement": "growth inhibition", "setting": "[12]; at 1.2 µM", "result": -22, "unit": "%"}, {"measurement": "growth inhibition", "setting": "[12]; at 3.7 µM", "result": -16, "unit": "%"}, {"measurement": "growth inhibition", "setting": "[12]; at 11.0 µM", "result": 8, "unit": "%"}, {"measurement": "growth inhibition", "setting": "[12]; at 33.0 µM", "result": "90% (active)"}, {"measurement": "growth inhibition", "setting": "[12]; at 100.0 µM", "result": "93% (active)"}, {"measurement": "growth inhibition", "setting": "[13]; at 1.2 µM", "result": -25, "unit": "%"}, {"measurement": "growth inhibition", "setting": "[13]; at 3.7 µM", "result": -20, "unit": "%"}, {"measurement": "growth inhibition", "setting": "[13]; at 11.0 µM", "result": 18, "unit": "%"}, {"measurement": "growth inhibition", "setting": "[13]; at 33.0 µM", "result": "90% (active)"}, {"measurement": "growth inhibition", "setting": "[13]; at 100.0 µM", "result": "89% (active)"}, {"measurement": "growth inhibition", "setting": "[14]; [16]", "result": -8, "unit": "%"}, {"measurement": "growth inhibition", "setting": "[14]; [17]", "result": "93% (active)"}, {"measurement": "growth inhibition", "setting": "[14]; at 50.0 µM", "result": "98.2% (active)"}, {"measurement": "growth inhibition", "setting": "[15]; at 1.2 µM", "result": -38, "unit": "%"}, {"measurement": "growth inhibition", "setting": "[15]; at 3.7 µM", "result": -23, "unit": "%"}, {"measurement": "growth inhibition", "setting": "[15]; at 11.0 µM", "result": -16, "unit": "%"}, {"measurement": "growth inhibition", "setting": "[15]; at 33.0 µM", "result": 26, "unit": "%"}, {"measurement": "growth inhibition", "setting": "[15]; at 100.0 µM", "result": "90% (active)"}]}]}
